# Source: PubChem
# HepG2 tox: qHTS for Inhibitors of TGF-b: Cytotox Counterscreen | AID 588856, 2011 | HepG2 CAGA-GFP viability, ATP luminescence, 18 h | hit rate 0.76% among 410,000 | Potency, µM (top dose mostly 46.1 µM), for the others: at the highest dose activity change, negative = cytotoxicity, hits mostly cytotoxic; note: potency is the fitted concentration of half-maximal effect
#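 CellTiter-Glo luminescence gave cytotoxicity after 18 hours at 37 degrees C. The cells were HepG2 CAGA-GFP in 1% FBS DMEM, stimulated with 500 pg/mL TGF-beta after compound addition. %Activity was normalised to no-cell wells (complete cell-killing) and DMSO (no toxicity), and curves were fitted and classified.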
# D3 ag: qHTS of D3 Dopamine Receptor Agonist: qHTS; D(3) dopamine receptor (Homo sapiens), P35462; D3R DiscoveRx beta-arrestin cells, luminescence, 90 min; max activation, %; hit rate 0.58% among 410,000; AID 652048, 2013; in the data active = max activation above about 30%; note: 0% is about no effect
# Target sequence (P35462 whole entry, looked up): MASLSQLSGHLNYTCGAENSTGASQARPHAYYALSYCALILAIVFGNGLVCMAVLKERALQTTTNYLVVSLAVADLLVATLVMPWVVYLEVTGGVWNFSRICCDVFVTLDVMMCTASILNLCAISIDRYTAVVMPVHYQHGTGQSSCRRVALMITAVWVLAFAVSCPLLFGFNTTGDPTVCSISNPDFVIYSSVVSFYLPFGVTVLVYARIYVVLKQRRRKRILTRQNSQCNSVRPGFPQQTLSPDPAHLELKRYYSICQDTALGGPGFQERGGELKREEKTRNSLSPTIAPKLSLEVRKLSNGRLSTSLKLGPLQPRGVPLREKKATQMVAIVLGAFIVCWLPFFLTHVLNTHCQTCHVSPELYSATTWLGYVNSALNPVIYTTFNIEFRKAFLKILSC
#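 Agonist-mode cell screen: cells plated at 1500/well and incubated overnight at 37 °C, then exposed to library compounds for 90 min at 37 °C. Detection reagent was added for 30–60 min at room temperature, and luminescence was read.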
# ATXN viability: Viability Counterscreen for Primary qHTS for Inhibitors of ATXN expression; hit rate 0.49% among 400,000; Potency, µM (top dose mostly 56.7 µM), usual class: cytotoxic; AID 651635, 2014; S2 cells (HEK-293 line with an ATXN2-luciferase reporter) viability, CellTiter-Fluor protease fluorescence, 24 h; note: potency is the fitted concentration of half-maximal effect; nearly all actives have a fitted effect of over 40% in size
# ATXN2 expr inh: Primary qHTS for Inhibitors of ATXN expression. HEK-293 ATXN2-luciferase reporter, luminescence, 24 h. Potency, µM (top dose mostly 57 µM), inactives show top-dose activity change, negative = inhibition, usual class: inhibitors. hit rate 0.72% among 360,000. AID 1745845, 2022; note: potency is the fitted concentration of half-maximal effect; % is set by controls: 0 for no effect and ±100 for the full control effect; nearly all actives have a fitted effect of over 55% in size
#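 qHTS (up to 57 uM final) was run with 24 h compound exposure of reporter cells at 37 °C. Each well was multiplexed: SteadyGlo luminescence measured ATXN2-luciferase expression after a fluorogenic Gly-Phe-AFC viability readout (25 uM final).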
# DRD3 antagonist: qHTS of D3 Dopamine Receptor Antagonist: qHTS; D(3) dopamine receptor (Homo sapiens), P35462; D3R cells, DiscoveRx beta-arrestin luminescence, antagonist mode; hits give low values; hit rate 2.5% among 360,000; max response, negative = inhibition, %; in the data active = max response below about -50%; inconclusive = no clear call, values can overlap the other calls; note: % is set by controls: 0 for no effect and ±100 for the full control effect
#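 Cells expressing the human receptor were seeded at 1500 cells/well, incubated overnight at 37 degrees C in 5% CO2, then exposed to library compounds with dopamine controls for 90 minutes at 37 degrees C before luminescent detection.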
# TGFb inhibitor: qHTS for Inhibitors of TGF-b; Potency, µM (series often up to 46.1 µM), for inactives: top-dose activity, negative = inhibition, most hits filed as inhibitors; AID 588855, 2011; hit rate 1.2% among 410,000; HepG2 CAGA-GFP TGF-b/SMAD3 reporter, GFP fluorescence, 18 h; TGF-beta stimulated, 500 pg/mL final; note: potency is the fitted concentration of half-maximal effect; % is set by controls: 0 for no effect and ±100 for the full control effect; nearly all actives have a fitted effect of over 65% in size
#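 HEPG2 CAGA-GFP cells (1000/well, DMEM with 1% FBS) were pre-incubated 2 h at 37 degrees C, given compound by pin tool, then stimulated with TGF-beta at 500 pg/mL final for 18 h before per-cell GFP fluorescence imaging.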
# Numbers without * were called inactive; i = inactive; u = inconclusive; x = not tested or not shown; ! = not active in a repeat; [ ] = another dose, or the depositor's remark. Most compounds without a hit are left out; they make up all but 4.7% or so of the library. Unless noted, calls come from the whole dose curve; as a rule, active = well fitted curve in the direction sought with a large enough effect; inconclusive = small, poorly fitted or top-dose-only effect, or another doubt; inactive = no such curve, though single readings can be large; an effect the other way counts as inactive or inconclusive.
SMILES,HepG2 tox,D3 ag,ATXN viability,ATXN2 expr inh,DRD3 antagonist,TGFb inhibitor
COc1ccc(C(c2nnnn2-c2c(C)cccc2C)N2CCC3(CC2)C(=O)NCN3c2ccccc2)cc1 (stereo not given),-53.1%,-8.1,u,u,-54.2*,u
C=CCCC[C@@H]1OC(=O)CNC(=O)C([C@@H](C)CC)NC(=O)[C@@H]2CCCN2C(=O)C([C@@H](C)CC)OC(=O)[C@H](Cc2ccccc2)N(C)C(=O)[C@H](C(C)C)NC(=O)C1(C)C (stereo not given in full),-31.0%,-15.3,u,31.6µM*,u,10µM*
CC1CCCCN1S(=O)(=O)c1ccc2c(c1)oc(=O)n2CC(=O)Nc1ccc(Cl)cc1 (stereo not given),-28.1%,0.4,i,-9.4%,x,u
Cc1cccc(OCC(=O)N2CCN(Cc3ccncc3)CC2)c1,3.3%,-6.1,i,5.8%,-77.0*,6.0%
CCCCCCCCCCCCCCCC[N+](C)(C)C,-105.7%,2.7,u,31.6µM*!,13.7,u
CC(Cc1ccc2c(c1)OCO2)NO (stereo not given),x,-11.8,i,-22.2%[116 µM],x,x
COc1cc2c3c(c1OC)Oc1ccc(cc1)C[C@H]1c4c(cc(OC)c(OC)c4Oc4ccc(cc4)C[C@@H]3N(C)CC2)CCN1C,-35.4%,-44.4,x,u,-24.6,-10.4%
COc1cc2cc(c1Cl)N(C)C(=O)CC(OC(=O)C(C)N(C)C(C)=O)C1(C)OC1C(C)C1CC(O)(NC(=O)O1)C(OC)C=CC=C(C)C2 (stereo not given),-0.7%,-11.5,u,-11.9%,-15.1,0.0%
O=C(c1ccc2c(c1)OCO2)C1CCCN(Cc2ccc(F)c(F)c2)C1 (stereo not given),-27.7%,-8.6,i,-0.1%,-52.2*,-5.7%
CC(C)(C)c1ccc(C(=O)Nc2ccc3nc(SCC(=O)N4CCCC4)sc3c2)cc1,-21.1%,3.9,x,x,x,u
Cc1nc2ccccc2c(=O)n1-c1ccccc1Cl,x,8.1,u,-26.3%[116 µM],x,x
CCN1CCN(C(=O)Cc2ccc(Nc3ncc(F)c(Nc4ccc(C(=O)Nc5ccccc5Cl)cc4)n3)cc2)CC1,x,x,x,24.3µM*,x,x
CCOC(=O)[C@]12Cc3c(cc(OC)c(OC)c3OC)[C@H]1N(CCC(=O)OC)C(=O)c1ccccc12,x,-11.1,u,u,0.0,x
CC(C)Oc1cccnc1N(C)C1CCN(Cc2ccccc2)CC1,-24.4%,0.0,i,-9.2%,-95.4*,-7.4%
CCC1=CCN(CCc2c(C)[nH]c3ccccc23)CC1,-26.8%,-56.0,i,-3.6%,-63.4*,7.0%
O=C(O)Cn1cc(/C=C2\C(=O)NC(=O)N(Cc3ccco3)C2=O)c2ccccc21,6.0%,-14.4,i,-4.2%,-63.7*,3.1%
COc1ccc(C[C@@H]2c3cc(O)c(OC)cc3CCN2C)cc1O,-8.9%,-31.0,i,4.3%,-116.8*,0.4%
Cc1ccc(C)c(S(=O)(=O)Nc2ccc3c(c2)CCCN3C(=O)c2cccs2)c1,-20.4%,2.2,x,u,x,11.2µM*
CSCCC(c1nnnn1-c1ccc2c(c1)OCCO2)N1CCC(n2c(=O)[nH]c3ccccc32)CC1 (stereo not given),-10.8%,7.8,u,u,25.4,u
CC(=O)c1ccc(Oc2nc(C)nc3c2oc2ccccc23)cc1,-23.9%,14.8,i,-14.3%,x,u
COc1cccc(CN(C)C[C@@H]2OCc3ccccc3-c3c(n(C)c4ccccc34)C(=O)N([C@@H](C)CO)C[C@H]2C)c1,20µM*,4.4,28.2µM*,u,15.4,u
COc1ccc(CN2CCCC(C(=O)c3cccc(Cl)c3)C2)cc1 (stereo not given),-32.3%,-18.9,u,x,-73.2*,-13.9%
COC1(CS(=O)c2ccccc2)CCN(CCc2c[nH]c3ccc(F)cc23)CC1 (stereo not given),x,x,x,-19.9%,x,x
C[C@H]1[C@@H]2Cc3ccc(O)cc3[C@@]1(C)CCN2C,x,0.0,u,-9.1%[288 µM],x,x
COC1=C(C)C(=O)c2c(c(COC(N)=O)c3n2C[C@@H]2[C@@H]3N2C)C1=O (stereo not given in full),7.08µM*,x,x,x,x,4.47µM*
SMILES,HepG2 tox,D3 ag,ATXN viability,ATXN2 expr inh,DRD3 antagonist,TGFb inhibitor
CCc1cc2c(N3CCN(C)CC3)ncnc2s1,2.8%,-1.1,i,-9.1%,u,17.7%
C1=C2CCCN[C@H]2[C@@H]2C[C@H]1[C@@H]1CCCCN1C2,x,x,x,-15.8%,x,x
O=C(Cc1c(-c2ccccc2)nc2ccc(Br)cn12)N1CCCC1,x,3.9,u,16.2%,-9.4,x
S=C1CN=C(c2ccccc2Cl)c2cc(Cl)ccc2N1,-23.8%,1.5,u,-10.8%,7.0,-10.0%
O=c1c(C2CC(c3ccc(-c4ccc(Br)cc4)cc3)Cc3ccccc32)c(O)sc2ccccc12 (stereo not given),x,x,i,u,x,x
CCN1CCN(Cc2ccc(C)cc2)CC1,3.4%,1.3,i,0.1%,u,-2.5%
COc1ccc(CCNCc2ccc(Br)cc2)cc1OC,-47.2%,-15.3,i,-17.0%,-60.0*,0.4%
CC1CC(C)CC(C)C(O)C(C#N)=CC=CCC(C2CCCC2C(=O)O)OC(=O)CC(O)C(C)C1 (stereo not given),-0.2%,0.0,u,0.752µM*,4.6,u
CCOC(=O)c1cc2cc(OC)ccc2n1C1CCN(Cc2ccccc2)CC1,x,-10.2,i,21.5%,-88.9*,x
CSc1ccccc1C(=O)C1CCCN(Cc2ccccn2)C1 (stereo not given),-19.6%,-15.9,i,-1.4%,0.3,-17.5%
CCOC(=O)c1ccccc1C(=O)OCC,-6.6%,15.7,i,6.3%,18.6,39.8%
O=[N+]([O-])C(Br)(CO)CO,x,-1.4,x,x,x,x
